Data taken from PubChem BioAssay (EPA / NIEHS).
Several values for one entry are separate records, joined by “and”; a condition that tells them apart may be missing. Equal entries are not always repeated. Activity calls are given as the source filed them. How the source made its calls: active means hit-call score of the fitted dose curve at least 0.9, where 1 is the maximum; inactive means score below 0.9.

Experiment: BSK_LPS_PGE2: BioMAP Diversity Plus: LPS Assay for Prostaglandin E2 (PGE2) Biomarker Activity (AID 2283082)
Settings: primary human HUVEC with PBMC; actives raise or lower the signal
Procedure: BSK_LPS is a cell-based, multiplexed-readout assay that uses umbilical vein endothelium and peripheral blood mononuclear cells, a human vascular primary cell co-culture, with measurements taken at 24 hours after chemical dosing in a 96-well plate.BSK_LPS_PGE2 is an assay component measured in the BSK_LPS assay. It measures PGE2 antibody related to regulation of gene expression using ELISA technology.Data from the assay component BSK_LPS_PGE2 was analyzed into 1 assay endpoint. This assay endpoint, BSK_LPS_PGE2, was analyzed with bidirectional fitting relative to DMSO as the negative control and baseline of activity. Using a type of binding reporter, gain or loss-of-signal activity can be used to understand changes in the signaling as they relate to the gene PTGER2. Furthermore, this assay endpoint can be referred to as a primary readout, because this assay has produced multiple assay endpoints where this one serves a signaling function. To generalize the intended target to other relatable targets, this assay endpoint is annotated to the gpcr intended target family, where the subfamily is rhodopsin-like receptor.
The levels of cell surface (or secreted, indicated by the prefix "s") biomarker endpoints were measured by ELISA. Overt cytotoxicity to cells in confluent adherent cultures (all systems other than the BT system) was assessed by measuring total protein levels using sulforhodamine B (SRB) staining in parallel cultures at the time of biomarker measurements, indicated as SRB endpoints. For proliferation assays for adherent cell types, individual cell types are cultured at sub-confluence and relative cell numbers quantified by SRB staining at time points optimized for each system (48 h: 3C and CASM3C systems; 72 h: BT and HDF3CGF systems; 96 h: SAg system). SRB was performed by staining cells with 0.1% SRB after fixation with 10% TCA and reading wells at 560 nm.Viability and proliferation of PBMC (T cells) was quantified by Alamar Blue reduction for the SAg and BT systems. For PBMC viability (referred to as PBMC Cytotoxicity within the assay endpoint names), cells were plated (75,000/well in a 96-well plate) and then chemical samples added for 1 h before addition of activators, SEB and TSST-1 (20 ng/mL final concentration each). Cells were incubated for 90 h. Then, Alamar Blue (20 uL/well) (Invitrogen, Cat DAL1100) was added for 6 h, and the plates were read with a fluorescence microplate reader at 546/580 nm (excitation/emission). For PBMC proliferation, cells were plated and activated as above but incubated for only 16 h prior to addition of Alamar Blue. Plates were read after 6 h.

| SMILES | outcome | AC50 |
| --- | --- | --- |
| CCC(=O)OCc1ccccc1 | inactive | – |
| C[C@H]1C[C@@H]2[C@H]([C@@H](O)C[C@@]3(C)[C@H]2CC[C@]3(O)C(=O)CO)[C@@]2(C)C=CC(=O)C=C12 | inactive | – |
| C=C[Si](OCC)(OCC)OCC | inactive | – |
| CCCCC/C=C/C=C/C=O | – | 25.3 µM (active) |
| CC(=O)OCCC(C)CC(C)(C)C (stereo not given) | inactive | – |
| O=P(c1ccccc1)(c1ccccc1)c1ccccc1 | inactive | – |
| COC(=O)c1ccc(C)cc1 | inactive | – |
| Cc1ccc(O)c(C(C)(C)C)c1 | inactive | – |
| CC(C)Oc1ccccc1O | inactive | – |
| C=C(C)C(=O)O[C@H]1C[C@@H]2CC[C@@]1(C)C2(C)C | inactive | – |
| CCCCC(CC)COC(=O)/C=C\C(=O)OCC(CC)CCCC (stereo not given) | inactive | – |
| CCn1c2ccccc2c2cc(N)ccc21 | – | 5.42 µM (active) |
| COc1cc(C=O)ccc1OC(=O)C(C)C | inactive | – |
| CC(C)(COC(=O)c1ccccc1)COC(=O)c1ccccc1 | inactive | – |
| c1ccc2sc(SN(C3CCCCC3)C3CCCCC3)nc2c1 | – | 13.1 µM (active) |
| CC(C)c1ccc(C(C)C)cc1 | inactive | – |
| OC1OC[C@@H](O)[C@H](O)[C@H]1O (stereo not given in full) | inactive | – |
| CNC[C@H](O)c1cccc(O)c1 | – | 0.167 µM (active) |
| Cc1ccc2n[nH]nc2c1 | inactive | – |
| OC[C@H]1O[C@H](O[C@]2(CCl)O[C@H](CCl)[C@@H](O)[C@@H]2O)[C@H](O)[C@@H](O)[C@H]1Cl | inactive | – |

| SMILES | outcome | AC50 |
| --- | --- | --- |
| O=C(O)c1cn(C2CC2)c2cc(N3CCNCC3)c(F)cc2c1=O | inactive | – |
| CC(=O)[C@H]1CC[C@H]2[C@@H]3CC=C4C[C@@H](O)CC[C@]4(C)[C@H]3CC[C@]12C | – | 3.97 µM (active) |
| CCc1c(C)cc(N)c(CC)c1N | inactive | – |
| CC(=O)/C=C/C1=C(C)CCCC1(C)C | inactive | – |
| CN(CCOc1ccc(CC2SC(=O)NC2=O)cc1)c1ccccn1 (stereo not given) | – | 0.121 µM (active) |
| CC[Si](OC(C)=O)(OC(C)=O)OC(C)=O | inactive | – |
| BrC1CCC(Br)C(Br)CCC(Br)C(Br)CCC1Br (stereo not given) | – | 3.87 µM (active) |
| CC(=O)Nc1ccccc1O | inactive | – |
| O=C=NC1CCC(CC2CCC(N=C=O)CC2)CC1 (stereo not given) | inactive | – |
| O=C1OC2(c3cc(Br)c(O)c(Br)c3Oc3c2cc(Br)c(O)c3Br)c2c(Cl)c(Cl)c(Cl)c(Cl)c21 | – | 3.33 µM (active) |
| O=C(O)c1ccc([N+](=O)[O-])cc1 | inactive | – |
| NCCNCCN | inactive | – |
| CC1COc2ccccc2N1C(=O)C(Cl)Cl (stereo not given) | inactive | – |
| CCCCC(CC)COCCC#N (stereo not given) | inactive | – |
| Nc1cc([N+](=O)[O-])ccc1Cl | inactive | – |
| CCCCCCCCC=O | inactive | – |
| O=C(O)C[C@H](O)C[C@H](O)/C=C/c1c(C2CC2)nc2ccccc2c1-c1ccc(F)cc1 | inactive | – |
| Nc1cc([N+](=O)[O-])ccc1O | – | 3.97 µM (active) and 6.28 µM (active) |
| CCCCCCCCCC=O | inactive | – |
| Cc1cc(C2(c3cc(C)c(O)cc3C)OS(=O)(=O)c3ccccc32)c(C)cc1O | inactive | – |
